Shown are actives, neighbours in structure and some others; about 3% of the full set was active somewhere.
TRPM1 prom inh: MITF TRPM1 promoter inhibition in SK-MEL-5 cells | SK-MEL-5 TRPM1 promoter luciferase, 24 h | inhibition, % at 12.5 µM | 0.83% of 330,000 active | AID 488899;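 active = mean inhibition across replicates of 60% or more, whatever share of single replicates reaches that level; inconclusive = some that reach 60%, reason not given; inactive = mean inhibition across replicates below 60%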
TROY NFkB inh: TROY signaling inhibition; Q293 LMP1-TROYcd NF-kB luciferase reporter, 4 h; inhibition, % at 10 µM; 0.98% of 360,000 active; AID 1347056;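 active = compounds whose plate-normalised and pattern-corrected inhibition of the luciferase reporter signal at the single screening dose is 50% or more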
EBV LMP1 NFkB: inhibitors of Epstein-Barr LMP1-induced NF-kappaB reporter | LMP1-induced NF-kappaB luciferase reporter cells, luminescence | inhibition, % at 12.5 µM | 0.69% of 350,000 active | AID 504558; in the data active = inhibition above about 41%; inconclusive = no clear call, values can overlap the other calls;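 note: 0% = neutral control wells and 100% = reference inhibitor control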
MITF act: increases MITF-driven TRPM1 promoter luciferase signal; SK-MEL-5 TRPM1-promoter luciferase, 24 h; % of positive control, neutral wells = 0; 0.75% of 300,000 active; activation, % at 12.5 µM;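 active = mean activation of at least 80% with every replicate also reaching 80%; inconclusive = mean reaches 80% but some replicate falls short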;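 note: 0% = neutral control wells and 100% = parthenolide positive control wells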
LGR2 antag: Drosophila LGR2 receptor signaling inhibition | HEK293 LGR2, CRE-luciferase, bursicon-stimulated, 4 h | inhibition, % at 9.99 µM | 0.35% of 380,000 active | AID 720647;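 active = drop in luminescence signal, shown as inhibition above about 50% in the replicate tests, limit read from the data, passing the limit was not always enough; inconclusive = probably only some replicates passing the limit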;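 note: agonist challenge used bursicon conditioned medium at about half maximal strength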
TWEAK Fn14 block: TWEAK-Fn14 signaling inhibition; inhibition, % at 10 µM; AID 1159606; TWEAK-stimulated Fn14 reporter cells, luciferase luminescence, 8 h; 2% of 360,000 active; in the data active = inhibition above about 50%
An asterisk follows results filed as active; ? = inconclusive; · = no result given.

SMILES	TRPM1 prom inh	TROY NFkB inh	EBV LMP1 NFkB	MITF act	LGR2 antag	TWEAK Fn14 block
COc1ccc(NC(=O)N2CC(=O)N3[C@H](CO)[C@H](c4ccc(-c5ccccc5)cc4)[C@@H]3C2)cc1	·	·	·	·	-11	·
CCCCCn1c(N2CCOCC2)nc2c1c(=O)n(CC(N)=O)c(=O)n2C	-4	14	64*	4	26	-14
Clc1ccc(-c2nc(C3CCCCC3)no2)cc1	-88	-72	-43	91*	-14	-11
COc1ccc(C(=O)Nn2c(C)nc3ccccc3c2=O)cc1	4	-4	-11	-5	8	17
Cc1ccc(S(=O)(=O)Nc2ccc3c(c2)C(=O)N([C@H](C)CO)C[C@H](C)[C@@H](CN(C)S(=O)(=O)c2ccc(C)cc2)OCCCC[C@H](C)O3)cc1	·	·	·	·	-2	·
C/C(=N\Nc1ncc(Cl)cc1Cl)c1ccc(N2CCOCC2)cc1	-12	55*	-2	11	-32	62*
O=C(CSc1nc2ccccc2s1)NCc1ccc2c(c1)OCO2	9	11	31	-9	-9	62*
CCOC(=O)c1c(NC(=O)CSc2c[nH]c3ccccc23)sc2c1CCCC2	·	34	-46	·	13	23
COc1cccc(-c2ccc([C@H]3[C@H]4CN(C(=O)C5CCCCC5)CC(=O)N4[C@H]3CO)cc2)c1	·	·	·	·	-11	·
CC(=O)N[C@H]1CC[C@H](CC(=O)NCc2ccc(Cl)cc2)O[C@H]1CO	·	·	·	·	-14	·
COc1ccccc1N1CCN(C(=O)c2cc3c(C)nc4ccccc4c3o2)CC1	17	51*	8	-17	9	45
O=C1NC(=O)/C(=C\c2ccc(OCc3cccc(C(=O)O)c3)c(Cl)c2)N1	41	-72	?	-42	83*	-21
COC(=O)c1ccc(-c2ccc(Cl)cc2)nc1C	-89	-31	-39	93*	8	11
C[C@@H]1CN([C@H](C)CO)C(=O)c2cc(C#Cc3ccc(F)cc3)cnc2O[C@H]1CN(C)S(C)(=O)=O	·	·	·	·	2	·
O=C(NC1CCCCC1)N1CC(=O)N2[C@H](CO)[C@H](c3ccc(/C=C/c4ccccc4)cc3)[C@H]2C1	·	·	·	·	2	·
CC(C)(C)CC(=O)O/N=C(\N)c1ccccn1	32	0	17	-30	62*	61*
CCC(=O)N1C[C@H](C)[C@H](OC)CN(C)C(=O)c2cc(NC(=O)c3ccc(F)cc3)ccc2OC[C@@H]1C	·	·	·	·	-4	·
Cc1ccc(NC(=O)c2cnn(-c3ccccc3)c2C)cc1	-4	1	2	·	45	64*
COCCn1c(C)cc(C(=O)CSc2nc3ccccc3c(=O)[nH]2)c1C	-67	5	-6	66	·	69*
CCCc1ccc(OCc2nc(-c3ccc(NC(=O)c4cccs4)cc3)no2)cc1	-86	-51	-22	94*	3	-47
CCN1/C(=C\c2ccc3cc(C)ccc3[n+]2CC)Sc2cc(C)c(C)cc21	73*	45	29	-74	34	64*
CCN1CCN(c2cc(C)c3cc(NC(=S)N4CCCC(C)C4)ccc3n2)CC1 (stereo not given)	6	83*	13	-3	23	86*
C[C@@H]1CN([C@@H](C)CO)C(=O)c2cc(C#CC(C)(C)O)cnc2O[C@@H]1CN(C)Cc1cncnc1	·	·	·	·	7	·
O=C(O)c1cc(=O)c2c(OCC(O)COc3cccc4oc(C(=O)O)cc(=O)c34)cccc2o1	6	5	76*	-5	-1	-7
CN1C(=O)c2cc(NS(=O)(=O)c3ccccc3Cl)ccc2OC[C@@H]2O[C@H](CC(=O)O)CC[C@H]21	·	·	·	·	-10	·
SMILES	TRPM1 prom inh	TROY NFkB inh	EBV LMP1 NFkB	MITF act	LGR2 antag	TWEAK Fn14 block
COc1ccc(-c2cc3nc4ccccc4n3c(N)c2C#N)cc1	-108	-22	-27	114*	-57	-1
C=CCn1c(C)cc(C(=O)COC(=O)c2n[nH]c(=O)c3ccccc23)c1C	-49	30	-26	53	-5	39
Cc1ccc(-c2cc(C(=O)N3CCCC3)no2)cc1	9	50*	22	-9	·	83*
O=C(Nc1ccc(Cl)cc1)N[C@@H]1CC[C@@H](CCn2cc(C3(O)CCCC3)nn2)O[C@H]1CO	·	·	·	·	7	·
Cc1ccccc1Nc1nc(N)nc(CSc2nc3ccccc3c(=O)n2C)n1	5	44	11	-8	15	66*
COc1cccc(NC(=O)N[C@@H]2C=C[C@H](CC(=O)N3CCCCC3)O[C@H]2CO)c1	·	·	·	·	-11	·
Cc1ccc(-n2c(O)c(C=Nc3ccc4c(c3)OCO4)c3ccccc3c2=O)cc1C	4	63*	2	-2	·	12
Oc1ccc(/C=N/Nc2cccc(Cl)n2)c(O)c1	-121	-1	-26	109*	-86	13
COc1ccc(CCN2C(=O)c3cccc4c(C(=O)N5CCCCC5)ccc(c34)C2=O)cc1OC	49	57*	10	-48	102*	78*
O=c1cc(-c2ccc(O)c(O)c2)oc2cc(O)cc(O)c12	-97	37	0	101*	23	64*
O=C1/C(=C\c2cccnc2)CCc2ccccc21	-12	·	-3	16	·	92*
O=C(Nc1ccc(N2CCN(C(=O)c3ccco3)CC2)c(Cl)c1)c1cc2ccccc2o1	70*	72*	27	-69	·	97*
CC(C)(C)C(=O)c1cnc(Nc2ccccc2Cl)s1	-141	·	-48	144*	·	-14
CCn1cc(C(=O)O)c(=O)c2cnc(N3CCN(C(=S)Nc4ccccc4)CC3)nc21	14	-67	-3	-10	3	4
O=C(C[C@H]1C[C@H](C(=O)N2CCCCC2)[C@@]2(CCc3ccccc3)c3[nH]c4ccc(Cl)cc4c3CCN2C1=O)NCc1cccc(C(F)(F)F)c1	38	16	14	-39	7	53*
CO[C@@H]1CN(C)C(=O)c2ccc(NC(=O)C3CCOCC3)cc2OC[C@H](C)N(Cc2nccs2)C[C@@H]1C	·	·	·	·	10	·
CC(C)(C)C1CCc2c(sc(NC(=O)CSc3ncn[nH]3)c2C#N)C1 (stereo not given)	8	-18	-1	·	·	18
Fc1ccc(-n2nnc(-c3cnc4ccccc4c3)n2)cc1	16	73*	?	-13	79*	94*
COc1ccccc1NC(=O)Nc1ccc2c(c1)CCC2	-106	-75	-30	112*	-118	-28
Cc1ccc(NC(=O)c2ccc3ccccc3n2)cc1S(=O)(=O)N(C)C	-121	-41	-35	119*	-58	16
CCCCCc1c2c(cc(O)c1C(=O)O)OC(=O)c1cc(C(=O)CCCC)c(OC)cc1O2	-6	-11	4	5	-16	29
O=C(N[C@@H]1CC[C@@H](CCNC(=O)c2cnccn2)O[C@@H]1CO)c1ccc2c(c1)OCO2	·	·	·	·	-5	·
Cc1nnc(NC(=O)C2COc3ccccc3O2)s1 (stereo not given)	-44	-18	-5	·	·	-3
O=C(O)Cn1cnc2c(oc3ccccc32)c1=O	9	-6	-6	-5	-16	-15
C[C@H](CO)N1C[C@H](C)[C@@H](CN(C)S(=O)(=O)c2cn(C)cn2)OCc2ccccc2-c2c(n(C)c3ccccc23)C1=O	·	·	·	·	3	·

Screening data from PubChem BioAssay.
